Screening results from PubChem.
KB-V1 cytotox: KB-V1 MDR subline cytotoxicity. KB-V1 MDR cells viability, CellTiter-Glo, 72 h. Potency, µM (highest dose often 46.1 µM), usual class: cytotoxic. 400,000 compounds, 3.4% hits; also: % is scaled to controls: 0 for no effect and ±100 for the full control effect; nearly all actives have a fitted effect of over 60% in size
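Cytotoxicity via CellTiter-Glo luminescence after 72 h compound exposure at 37 degrees C. Cells: drug-selected KB-V1 line, DMEM phenol-red free plus 10% FBS. Compounds tested at multiple concentrations; normalized data fitted to concentration-effect curves.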
SW480 rerep: DNA re-replication induction in SW480 cells; 340,000 compounds, 1.8% hits; SW480 DNA re-replication, Hoechst DNA content imaging, 48 h; Potency, µM (series often up to 46.1 µM), for inactives: at the top dose re-replication activation, actives largely listed as activators; also: % of control where 0% means no effect; nearly all actives have a fitted effect of over 55% in size
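Readout is total intensity of Hoechst-stained nuclei, excited at 405 nm and collected at 500-530 nm. Compound treatment lasted 48 hr at 37 C in 5% CO2 before staining.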
KB-3-1 tox: KB-3-1 parental cell cytotoxicity | KB-3-1 viability, CellTiter-Glo ATP luminescence, 72 h | AID 1347075 | 400,000 compounds, 1.4% hits | Potency, µM (top dose mostly 46.1 µM), actives largely listed as cytotoxic; also: % is scaled to controls: 0 for no effect and ±100 for the full control effect; nearly all actives have a fitted effect of over 60% in size
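Parental KB-3-1 viability, qHTS format: 72 h compound exposure, 37 °C; CellTiter-Glo; media-only wells and DMSO plates as controls; concentration-effect fits on corrected data.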
HT1080 IDH1KD tx: toxicity to HT-1080 IDH1 knockdown cells (counter line); HT-1080 IDH1 knockdown viability, ATP luminescence, 48 h; Potency, µM (titrated, usually from 46.1 µM), for the others: top-dose activity, negative = toxicity, hits mostly cytotoxic; 360,000 compounds, 2% hits;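 also: 0% = DMSO wells and -100% = cell-free medium wells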
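IDH1KD HT-1080 cells, 750/well, RPMI + 5% FBS; compound pinned after 2 h settling; 48 h, 37 °C; CellTiter-Glo luminescence; % activity normalised to DMSO and no-cell wells; curves fitted, classed by r2 and efficacy.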
HT1080NT lethal: kills 2HG-producing HT-1080-NT fibrosarcoma cells | HT-1080-NT fibrosarcoma viability, CellTiter-Glo ATP luminescence, 48 h | Potency, µM (highest dose often 46.1 µM), without a hit: at the highest dose activity, negative = less viability, most hits filed as cytotoxic | 360,000 compounds, 1.6% hits;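 also: NT is the 2HG producing partner of a matched IDH1 knockdown line; 0% = DMSO-treated cells and -100% = media-only wells without cells; nearly all actives have a fitted effect of over 55% in size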
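HT-1080-NT; 750 cells/well; 5% FBS RPMI; 48 h compound, 37 degrees C; CellTiter-Glo luminescence; curve fitting and curve-class assignment.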
MCF10A rereplic: induces DNA re-replication in MCF 10a normal breast cells | 350,000 compounds, 2.9% hits | Potency, µM (doses to about 46.1 µM), without a hit: top-dose activity, positive = re-replication, actives largely listed as activators | MCF 10A DNA re-replication, Hoechst nuclear intensity, 48 h; also: % of control where 0% means no effect; nearly all actives have a fitted effect of over 50% in size
* hit, by the source's call; i = inactive; ? = inconclusive; . = no result given; [ ] = remark or other dose. Only some compounds are listed: those with a hit (about 8% of all), similar ones and a draw of the others. Calls follow the shape of the dose curve; as a rule, active = well fitted curve in the direction sought with a large enough effect; inconclusive = small, poorly fitted or top-dose-only effect, or another doubt; inactive = no such curve, though single readings can be large; an effect the other way counts as inactive or inconclusive. Potency is read from the fitted curve at half-maximal effect.

SMILES	KB-V1 cytotox	SW480 rerep	KB-3-1 tox	HT1080 IDH1KD tx	HT1080NT lethal	MCF10A rereplic
Nc1nc(Cl)nc2c1ncn2[C@@H]1O[C@H](CO)[C@@H](O)[C@H]1O	16µM*	16%	?	?	18µM*	?
CCSc1nc(C)c(C)c(=O)[nH]1	i	-9%	i	-2%	18%	4%
CC1(C)CC(=O)c2sc(NS(=O)(=O)c3ccc(Cl)cc3)nc2C1	i	-28%	i	4%	1%	-18%
N#Cc1cccc(OCCCN2CCC(C(O)(c3ccccc3)c3ccccc3)CC2)c1	23µM*	.	?	?	?	.
CCCS(=O)(=O)N1CCCC(C(=O)Oc2ccccc2Cl)C1 (stereo unspecified)	?	-3%	i	5%	-1%	-13%
OC(Cn1ccnc1)c1ccc(Cl)cc1Cl (stereo unspecified)	?	0%[9.22 µM]	?	-3%	-3%	0%
COc1cc(C(=O)N2CCCc3ccccc32)cc(OC)c1OC	?	?	?	?	?	10µM*
OC(CN1CCOCC1)CN(c1ccccc1)c1ccccc1 (stereo unspecified)	15µM*	-7%	i	2%	4%	16%
O=c1[nH]c2cc([N+](=O)[O-])ccc2c2ccc([N+](=O)[O-])cc12	i	-3%	i	18%	16%	3%
CCCCCCN1C[C@H](O)[C@@H](n2cc(-c3ccc(F)cc3)nn2)C[C@@H]1c1ccc(Cl)cc1	?	.	18µM*	-3%	2%	.
Cc1ccc(CNC(=O)c2ccc(C)c(S(=O)(=O)N3CCCCC3)c2)cc1	i	-1%	i	2%	5%	17%
Cc1[nH]c2ccc(-c3nnc(SCC(=O)c4ccccc4F)o3)cc2c1C	21µM*	4%	i	-12%	-13%	16µM*
COc1cc2c(cc1OC)C(C)N(C(=O)c1cc3c(s1)-c1c(C)cccc1OC3)CC2 (stereo unspecified)	i	0%	i	?	-16%	16µM*
CN(Cc1ccccc1)C(=O)CN1C(=O)NC(C)(c2ccc(Cl)cc2)C1=O (stereo unspecified)	i	-32%	i	-9%	-10%	-1%
CCCOc1cc(C)c(S(=O)(=O)NCCOC)cc1C	18µM*	1%	i	-2%	-23%	-2%
CC(C1=C(CCN(C)C)Cc2ccccc21)c1ccccn1 (stereo unspecified)	16µM*	0%	i	-2%	-1%	-2%
c1ccc2c(c1)CCN(c1ncnc3nc[nH]c13)C2	i	0%	?	11%	15%	1%
CCn1c2ccccc2c2cc(CNCc3ccc(OC)cc3OC)ccc21	i	?	i	?	-16%	7.3µM*
COc1ccc(NC(=O)c2cc(Br)ccc2Cl)c(OC)c1	16µM*	-1%	i	-5%	2%	-47%
CCn1ccc2cc(S(=O)(=O)N3CCCN(C(=O)Nc4ccccc4C(F)(F)F)CC3)ccc21	?	.	i	.	.	.
O=C(C1CC1)N1CCc2cc(Br)cc(S(=O)(=O)NCC3COc4ccccc4O3)c21 (stereo unspecified)	i	2%	i	-1%	-3%	8%
Cc1ccc(CS/C(Nc2ccccc2C)=C(\C#N)C(=O)NCc2ccco2)c(C)c1	15µM*	14%	?	-14%	-10%	?
FC(F)(F)c1cccc(CN2CCC(c3cc(-c4cccs4)n[nH]3)CC2)c1	?	?	?	5.2µM*	7.3µM*	13µM*
CC(=O)N(CCC(Cc1ccccc1)c1ccc2c(c1)OCO2)Cc1ccc(Cl)cc1 (stereo unspecified)	?	?	?	?	?	16µM*
CCC(c1nnc(SCC(=O)Nc2nnc(-c3ccccc3)o2)n1Cc1ccccc1)N(C)C (stereo unspecified)	23µM*	2%	i	1%	-3%	15%
SMILES	KB-V1 cytotox	SW480 rerep	KB-3-1 tox	HT1080 IDH1KD tx	HT1080NT lethal	MCF10A rereplic
COc1ccc(CNC(=O)C2=CC(c3ccc(C)cc3)=NS(=O)(=O)N2C)cc1	i	1%	i	0%	15%	9%
CC1(C)N=C(N)N=C(N)N1CCCCc1ccccc1	i	-9%	1.5µM*	0.15µM*	?	18%
CC(C)OP(=O)(c1ccc(N(C)C)cc1)C(Nc1ccccc1)c1cccnc1 (stereo unspecified)	i	2%	i	1%	-2%	-3%
Nc1c(C(=O)c2ccccc2)sc2snc(SCC(=O)c3ccccc3)c12	i	29%	?	-24%	-16%	16µM*
O=C(Nc1cccc(O)c1)C(Cc1ccccc1)N1C(=O)c2cccc3cccc(c23)C1=O (stereo unspecified)	i	3%	i	-14%	-21%	-6%
Cn1c(=O)c2c(ncn2CC(=O)OCC(=O)Nc2cccc(C#N)c2)n(C)c1=O	i	.	i	7%	6%	.
COc1cccc(/C(O)=C/c2nc3ccc(C(=O)NCCc4ccc(Cl)cc4)cc3[nH]c2=O)c1	?	12µM*	21µM*	?	18µM*	8.2µM*
Cc1ccc(-c2nc3cccnc3s2)cc1NS(=O)(=O)c1ccc2c(c1)OCCO2	?	?	i	?	?	?
COc1cc(C(=O)NNC(=S)NC(=O)c2ccc(Cl)cc2)cc(OC)c1OC	?	6%	?	?	-6%	27%
CCOc1ccc(OCCSc2nc(-c3ccccc3)cc(=O)[nH]2)cc1	i	-2%	i	-4%	-5%	4%
Cc1cccc(Nc2nc(N3CCN(C)CC3)nc(N)c2[N+](=O)[O-])c1	7.3µM*	-36%	i	4%	-1%	-58%
CCOC(=O)N1CCN(C(=O)Cn2ccc3ccccc3c2=O)CC1	i	-9%	i	-1%	0%	0%
O=C(CSc1ccc(-c2ccco2)nn1)Nc1ccccc1	18µM*	-11%	i	-10%	6%	0%
CC(C)C(=O)NC(c1ccco1)c1c(O)ccc2ccccc12 (stereo unspecified)	i	27%	i	2%	10%	21µM*
Cc1ccc(-n2ncc3c(NCCO)ncnc32)cc1Cl	5.8µM*	.	i	.	.	.
COc1ccc(CC(C#N)(CO)c2nc3ccccc3[nH]2)cc1 (stereo unspecified)	?	21µM*	?	-15%	-2%	2%
COc1cc(-c2nc3ccc(C)cn3c2NCc2ccccc2)ccc1-c1cccc(Cl)c1	i	?	i	-11%	?	?
CCCC(=O)NC(=S)Nc1c(C)cc(Br)cc1C	?	15%	18µM*	-4%	0%	2%
